Laboratory results reported in PubChem BioAssay (NCATS).
Inconclusive results are not listed. A number with no mark means an inactive call. The source made the active and inactive calls. Calls come from the whole dose curve; as a rule, active = well fitted inhibition curve with a large enough effect; inconclusive = small, poorly fitted or top-dose-only effect; inactive = flat fitted curve, though single readings scatter.

Target: Calcium and integrin-binding protein 1 (Homo sapiens) (UniProt Q99828)
Sequence (Q99828 whole entry, looked up): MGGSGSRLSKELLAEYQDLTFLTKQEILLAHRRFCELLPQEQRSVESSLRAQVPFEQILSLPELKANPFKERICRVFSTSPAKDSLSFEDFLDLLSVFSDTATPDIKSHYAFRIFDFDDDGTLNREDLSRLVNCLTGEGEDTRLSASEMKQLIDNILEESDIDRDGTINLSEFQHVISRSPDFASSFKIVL
Assay: Primary qHTS for Identification of Calcium Integrin Binding Protein 1 (CIB1) Competitor (AID 1508620); note: top concentration of the series differs between compounds
Details: CIB1-GST / FITC-alphaIIb peptide fluorescence polarization; series mostly up to 114 µM; activity change, negative = inhibition: at the top concentration
Method in brief: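 Fluorescence polarization competition: GST-tagged CIB1 (1 uM final) preincubated with compound 15 min at room temperature, then FITC-labelled alphaIIb peptide (100 nM final) added. After 15 min at room temperature, polarization read at Ex 480/Em 540.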
% is set by controls: 0 for no effect and ±100 for the full control effect.

SMILES | activity change, negative = inhibition | Potency
COc1ccc(CN(Cc2ccccc2)C(=O)c2ccccc2O)cc1 | 2.91% | 
COc1ccc(OC)c(C2=Nn3c(nnc3-c3ccccc3C)SC2)c1 | 2.78% | 
CN(Cc1ccco1)c1ncnc2ccc(-c3ccc4c(c3)OCCO4)cc12 | 2.5% | 
O=C(Nc1ccc(-c2nc3ccccc3[nH]2)cc1)c1ccc(-c2ccccc2)cc1 | 8.32% | 
CN(C)[S+](=O)([O-])c1ccc(-c2cncc(NC(=O)c3cccs3)c2)cc1 | -1.81% | 
Cc1ccccc1-c1csc2ncnc(Sc3nnnn3C)c12 | 2.94% | 
FC(F)(F)c1ccccc1-c1nc(NCc2ccc(Cl)cc2)c2ccccc2n1 | 0.567% | 
Cc1cnc(-c2ccccc2C(C)C)nc1NCC1CCN(C)CC1 | 2.08% | 
O=C1CCCC2=C1C(c1[nH]ncc1Cl)NC(=NCc1ncc[nH]1)N2 (stereo not given) | -3.83% | 
O=C(Nc1ccc(F)nc1)Nc1nnc(-c2ccncc2)s1 | -0.195% | 
CN(C)CCCNc1ncnc2ccc(-c3ccc4c(c3)OCO4)cc12 | 1.39% | 
Cc1cccc(C)c1SC1=NS(=O)(=O)c2ccccc21 |  | inactive
O=C(O)c1ccc(-c2ccc3ncnc(NCCc4cnc[nH]4)c3c2)o1 | -11.9% | 
O=S1(=O)N=C(N2CCOCC2)c2ccccc21 | 0.0775% | 
COc1ccc(NC(=O)C(OC(=O)CNC(=O)c2ccccc2)c2ccccc2)c(C)c1 (stereo not given) | -2.14% | 
C=Cc1ccc(C(=O)N2CCCC(CCC(=O)N3CCN(c4ccccn4)CC3)C2)cc1 (stereo not given) | -0.21% | 
O=C1CCCC2=C1C(c1[nH]ncc1Cl)N=C(Nc1nc3c(Cl)cccc3o1)N2 (stereo not given) | -2.81% | 
NCCCCNc1ncnc2ccc(-c3ccc4c(c3)OCO4)cc12 | -3.47% | 
Cc1cc(-c2nnc3n2CCCCC3)c(C)n1-c1ccc(Cl)c(Cl)c1 | -3.24% | 
CC(=O)N1CCN(S(=O)(=O)c2ccc3c(c2)CC(=O)N3)CC1 | -1.8% [at 228 µM] | 

SMILES | activity change, negative = inhibition | Potency
Cc1cc(C)nc(NC(=S)N2CCN(c3ccc4nncn4c3)CC2)c1 | -7.09% | 
Cc1cc(C)nc(NC(=S)N2CCN(c3ccc(Cl)cc3F)CC2)c1 | -4.34% | 
Cc1ccc(OCCn2c(CCNC(=O)C3CCCCCC3)nc3ccccc32)cc1 | 7.72% | 
O=C(Cc1nnc(-c2cc3ccccc3[nH]2)o1)Nc1cc(C(F)(F)F)ccc1Cl | -4.4% | 
Cc1cc2c(s1)c1cnn(Cc3c(F)cccc3F)c(=O)c1n2C | 1.81% | 
O=C(NC1CCCc2c1cnn2-c1ccc(F)cc1F)c1ccc(C2(C(F)(F)F)N=N2)cc1 (stereo not given) | -0.869% | 
Cn1cc(C[C@H](C(=O)O)N2C(=O)c3ccc(C(=O)O)cc3C2=O)c2ccccc21 | -3.89% | 
CN(C)c1ccc(C2N=C(Nc3nc4ccccc4o3)NC3=C2C(=O)CCC3)cc1 (stereo not given) | -9.09% | 
Cc1ccc(-c2ccc(CNc3nc(-c4ccccc4C(C)C)nc4ccccc34)cc2)cn1 | 3.68% | 
Cc1cc(NS(=O)(=O)c2cc3c(cc2F)NC(=O)CC3)ccc1F |  | inactive
O=C(/C=C/c1ccccc1Br)NCCc1nc2ccccc2[nH]1 | -0.875% | 
CN(C)[S+](=O)([O-])c1ccc(-c2ccc(=O)n(CC(=O)NCCc3ccccc3)n2)cc1 | 3.22% | 
CC(=O)c1ccc(NC(=O)c2cnn3c(C)cc(C)nc23)cc1 | 4.1% | 
Cc1ccccc1C(=O)N1CCc2cc(-c3nc(NC(=O)c4ccc5c(c4)OCO5)sc3C)ccc21 | 0.109% | 
O=C(Cc1nnc(-c2nc3ccccc3[nH]2)o1)Nc1cc(C(F)(F)F)ccc1Cl | -0.3% | 
COc1ccc(N2C(=O)c3ccccc3S2(=O)=O)cc1 | 0.496% | 
Cc1nc(C)c(-c2ccc3ncnc(N(C)Cc4sccc4C)c3c2)s1 | -3.39% | 
FC(F)(F)c1cccc(N2CCN(C(=S)Nc3ncnc4ccccc34)CC2)c1 | 12.6% | 
Cc1cc(NS(=O)(=O)c2ccc(NC(=O)C(C)(C)c3ccc(Cl)c(Cl)c3)cc2)no1 | -19% | 
Nc1ccccc1OCCn1c(CCNC(=O)C2CCCCC2)nc2ccccc21 | -2.75% | 
